A selection: hits, their analogues and other compounds. The true share with any hit is near 2.4%.
A3A deaminase: blocks human APOBEC3A ssDNA deamination | P31941 | 330,000 tested, 0.41% active | AID 493011 | inhibition, % at 20 µM | recombinant A3A, FAM/TAMRA ssDNA deamination fluorescence;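 active = at least 40% inhibition at 20 µM here, with at most 30% in a related deaminase screen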
Target sequence (P31941 whole entry, looked up): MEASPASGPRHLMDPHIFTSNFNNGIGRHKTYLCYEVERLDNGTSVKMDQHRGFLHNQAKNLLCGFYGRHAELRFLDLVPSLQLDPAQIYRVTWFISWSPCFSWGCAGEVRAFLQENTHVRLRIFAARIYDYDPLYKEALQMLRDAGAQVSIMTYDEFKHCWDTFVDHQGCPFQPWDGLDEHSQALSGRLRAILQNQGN
A3G deaminase: inhibitors of human APOBEC3G DNA deaminase. 330,000 tested, 0.28% active. AID 493012. Q9HC16. recombinant A3G, ssDNA deamination FAM/TAMRA fluorescence. inhibition, % at 20 µM;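 active = inhibition of at least 40% at 20 µM, with no more than 30% in the related APOBEC3A deaminase screen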
Target sequence (Q9HC16 whole entry, looked up): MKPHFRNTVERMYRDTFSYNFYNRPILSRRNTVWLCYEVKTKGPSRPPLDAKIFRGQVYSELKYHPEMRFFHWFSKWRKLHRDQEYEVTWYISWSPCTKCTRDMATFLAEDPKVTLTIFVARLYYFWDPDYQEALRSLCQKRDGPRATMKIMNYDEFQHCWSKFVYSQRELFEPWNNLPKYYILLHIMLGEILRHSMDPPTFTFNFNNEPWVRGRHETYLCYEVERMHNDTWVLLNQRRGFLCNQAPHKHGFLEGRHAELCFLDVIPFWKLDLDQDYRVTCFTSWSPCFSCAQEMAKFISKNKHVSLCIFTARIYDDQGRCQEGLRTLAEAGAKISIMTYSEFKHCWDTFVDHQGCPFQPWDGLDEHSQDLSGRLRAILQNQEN
ADAM10 inh: inhibits human ADAM10 | O14672 | recombinant ADAM10, EDANS/DABCYL FRET peptide cleavage, 3 h | inhibition, % at 7 µM | 370,000 tested, 0.62% active;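 active = inhibition above a per-campaign cutoff equal to the mean of compounds falling between control-based bounds plus 3 SD, cut at about 20% in these data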
ADAM17 inh: ADAM17 inhibition, QFRET primary screen | P78536 | recombinant ADAM17, EDANS/DABCYL FRET peptide cleavage | inhibition, % at 6.95 µM | 370,000 tested, 0.83% active | AID 720648;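 active = inhibition above the mean of compounds lying between control limits plus 3 SD, set per campaign, cut at about 8.5% in these data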
NRP1-CendR mod: modulators of CendR peptide binding to human neuropilin-1; O14786; FAM-RPARPAR peptide binding to NRP-1, fluorescence polarization; inhibition, % at 25 µM; 360,000 tested, 0.85% active; AID 602438;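 active = inhibition or corrected inhibition above about 18%, plus a signal ratio from 0.5 to 1.5, limit read from the data, passing the limit was not always enough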
Numbers stand for hits; - = inactive; . = not tested or not shown.

SMILES	A3A deaminase	A3G deaminase	ADAM10 inh	ADAM17 inh	NRP1-CendR mod
CC(C)C[C@@H](CCCc1ccccc1)CCC(=O)N(c1ccccc1)c1ccccc1	.	.	-	-	.
COc1ccc([C@@H](NC(=O)OC(C)(C)C)C(=O)OC(C)(C)C)cc1	-	-	-	-	-
Cc1cc(/C=C(\C#N)C(=O)OCC#N)c(C)n1CC(C)C	-	-	-	-	32.9
COC(=O)[C@]12C[C@H](CC(=O)N3CCSCC3)C(=O)N(Cc3ccccc3)C1=C[C@H](C(C)C)O[C@@H]2C1CC1	.	.	-	-	.
Cc1ccc(N2C(=O)C(Cl)=C(N3CCN(C)CC3)C2=O)c(C)c1	-	-	-	-	31.8
CC(=O)OC12CCCN(C1)/C(=C/c1cccc(Cl)c1)C2 (stereo not given)	.	.	-	-	.
CC(=O)Nc1ccccc1OCC(=O)N(Cc1ccccc1)C(C)C	-	-	-	-	38
CC(=O)OCCCN1CCC2(CCCCC2)C1=O	.	.	-	-	.
CCCCN(CCCC)c1ncnc2nc[nH]c12	-	-	-	-	22.1
Cc1cccc(N(CC(=O)NC2CCCC2)C(=O)CS(=O)CC(=O)Nc2ccc3c(c2)OCO3)c1C (stereo not given)	-	-	-	-	28.2
Cc1ccc(CNS(=O)(=O)c2ccc(-c3cnc(C4CC4)o3)cc2)cc1	-	-	-	-	21
COc1ccc(-c2nnc(SCC(=O)NN=C/C=C\c3ccco3)n2-c2ccc(OC)cc2)cc1	.	.	-	-	.
COC(=O)[C@]12C[C@H](CC(=O)N3CCCCC3)C(=O)N(CCC3=CCCCC3)C1=C[C@H](C(C)(C)C)O[C@@H]2C	.	.	-	-	.
COc1ccc(C(=O)C2CC2c2ccc3c(c2)OCO3)cc1 (stereo not given)	-	-	-	-	28.2
COCCCNC(=O)C[C@@H]1C[C@@]2(C(=O)OC)CC(C)(C)CC=C2N(Cc2cccc3ccccc23)C1=O	.	.	-	-	23.7
CCc1ccc(N(C)S(=O)(=O)c2ccc3[nH]cc(C(=O)NCCN4CCOCC4)c(=O)c3c2)cc1	-	-	-	-	-
O=C(C1CC1)N1N=C(c2ccc(Cl)cc2)CC1(O)C(F)(F)F (stereo not given)	-	-	-	-	27
CN1CCN(C2=C(Cl)C(=O)N(c3ccc(Cl)cc3)C2=O)CC1	-	-	.	.	-
O=C(C1CC1)N1N=C(c2ccc(F)cc2)CC1(O)C(F)(F)F (stereo not given)	-	-	-	-	-
O=C1[C@H]2[C@H](C=CC[C@H]2C(=O)N2CCN(c3ccccc3)CC2)CCN1Cc1ccccc1	-	-	-	-	28
COc1ccccc1N(CC(=O)N1CCc2ccccc2C1)S(C)(=O)=O	-	-	-	-	25
CCCC(C)NC(=O)CN(Cc1ccco1)S(=O)(=O)c1ccccc1 (stereo not given)	-	-	-	-	23
CCCCCC(=O)N1C[C@@H](O)[C@H](n2cc(COC(=O)c3ccccc3)nn2)C[C@@H]1c1ccc(C)cc1	.	.	-	-	-
CC(C)(C)OC(=O)NCc1ccc(CNC(=O)c2nc[nH]c2C(=O)N2CCN(C(=O)OC(C)(C)C)CC2)cc1	-	-	-	-	27
COc1cccc(-c2ccc(-c3noc(-c4ccccc4F)n3)c(OC)n2)c1	-	-	-	-	-
SMILES	A3A deaminase	A3G deaminase	ADAM10 inh	ADAM17 inh	NRP1-CendR mod
CC(C)OP(=O)(c1ccc(N(C)C)cc1)C(Nc1ccccc1)c1ccccc1 (stereo not given)	-	-	-	-	31
O=C(NCc1ccco1)Nc1ccc2snnc2c1	-	-	-	-	40
Cc1cc(Cl)ccc1NC(=S)NCc1ccc(Cl)cc1	-	-	-	-	-
C=CS(=O)(=O)N(Cc1ccc(F)cc1)C(=C)C(=O)OC	.	.	-	-	.
CC(C)C[C@H](NC(=O)c1nc[nH]c1C(=O)NC(c1ccccc1)c1ccccc1)C(=O)OC(C)(C)C	-	-	-	-	-
CC(CNC(=O)[C@@H](Cc1ccccc1)NC(=O)[C@H]1O[C@@H](n2cnc3c(=O)[nH]c(N)nc32)[C@H](O)[C@@H]1O)c1ccccc1 (stereo not given in full)	.	.	-	-	.
Cc1cccc(N2C(=O)c3ccc(C(=O)Nc4ccccn4)cc3C2=O)c1	-	-	-	-	-
Cc1ccc(NS(=O)(=O)c2ccc(C(=O)NCc3cccnc3)cc2)cc1	-	-	-	-	21
C[C@@H]1OC(C2CCCCC2)N(C)[C@H]2C[C@H]3c4[nH]c5c(-c6ccccc6)cccc5c4CCN3C(=O)[C@@H]12 (stereo not given in full)	.	.	-	-	.
COC(=O)[C@]12C[C@H](CC(=O)NCc3ccc(C)o3)C(=O)N(Cc3cccc4ccccc34)C1=C[C@H](COCc1ccccc1)O[C@@H]2C	.	.	-	-	.
NCCCC[C@H]1CN=C(N)N1CCC12CC3CC(CC(C3)C1)C2	-	-	-	-	38
CCOc1ccc(-c2onc(C(F)(F)F)c2-c2cscn2)c(O)c1	-	-	-	-	27
Cc1cc(S(=O)(=O)NCC(c2ccc3c(c2)OCO3)N2CCOCC2)ccc1F (stereo not given)	-	-	-	-	24
CCN(CCn1cccn1)C(=O)CCc1nnc(-c2ccccc2)o1	-	-	-	-	-
CCCNC(=O)C1(CC2CC(c3ccccc3)=NO2)CCN(C(=O)c2ccccc2)CC1 (stereo not given)	-	-	-	-	27
COCC(C)n1c(C)cc(C(=O)COC(=O)c2ccc3c(c2)NC(=O)CS3)c1C (stereo not given)	-	-	-	-	30
O=C(C1=C[C@H](c2csc3ccccc23)C[C@H](OCc2ccc(CO)cc2)O1)N1CCN(Cc2ccc3c(c2)OCO3)CC1	-	-	21	-	-
CCN1CCN(Cc2ccc(NC(=O)c3cc(NC(=O)C(=O)c4c[nH]c5ccccc45)cc(OC)c3)cc2C(F)(F)F)CC1	-	-	22	9.0	-
COCCNC(=O)c1cc(-c2ccccc2)nn1CC1CC(c2cccc([N+](=O)[O-])c2)=NO1 (stereo not given)	-	-	-	-	31
CC1CCN(C(=O)CSc2nncn2-c2ccccn2)CC1	-	-	-	-	-
CCCCOCCCNC(=O)C[C@@H]1C(=O)N(Cc2ccc(OC)cc2)/C2=C/CCCCC[C@@]21C(=O)OCC	.	.	-	-	.
CCOC(=O)[C@@]12CCCC=C1N(CCc1ccc(Cl)cc1)C(=O)[C@H]2CC(=O)N1CCOCC1	.	.	-	-	.
COC(=O)Cc1nnn2c1[C@H](C)[C@@H](OC)c1ccc(C(F)(F)F)cc1-2	.	.	-	-	.
Cc1ccc(C(=O)OCCn2cc(C#N)c(=O)[nH]c2=O)cc1	-	-	-	-	27
O=C(C1CCN(S(=O)(=O)c2ccc(Cl)s2)CC1)N1CCN(c2ccccc2)CC1	.	.	-	-	28
SMILES	A3A deaminase	A3G deaminase	ADAM10 inh	ADAM17 inh	NRP1-CendR mod
Cn1c(SCC(=O)N2CCN(c3ccccc3)CC2)nnc1-c1ccncc1	-	-	-	-	-
C#CCNc1cccc2c1S(=O)(=O)N[C@H](C)CO2	.	.	-	-	.
Clc1ccccc1N=Nc1ccccn1	.	.	-	-	41
CCN(CC)C(=O)Cn1cc(S(=O)(=O)Cc2cccc([N+](=O)[O-])c2)c2ccccc21	-	-	-	-	24
COc1ccccc1C(CCN(Cc1cccs1)C(C)=O)c1ccco1 (stereo not given)	-	-	-	-	-
CCOC(=O)C1CCN(Cc2ccc3ccccc3c2)CC1	-	-	-	-	31
O=C(c1ccccc1OCc1ccccc1)N(Cc1ccccn1)CC1CCCO1 (stereo not given)	.	.	-	-	.
COc1ccc(NC(=O)Cn2nnc(C(=O)Nc3ccccc3C)c2N)cc1	-	-	-	-	18.6
CCCCn1c(N)c(N(CCC(C)C)C(=O)C2CC(=O)N(c3ccc4c(c3)OCCO4)C2)c(=O)[nH]c1=O (stereo not given)	-	-	-	-	-

Assay outcomes: PubChem BioAssay, several laboratories
